Screens deposited in PubChem by National Center for Advancing Translational Sciences (NCATS).
HT1080-NT tox: kills 2HG-producing HT-1080-NT fibrosarcoma cells; actives 1.6% (n = 360,000); Potency, µM (series often up to 46.1 µM), without a hit: top-dose activity, negative = less viability, hits mostly cytotoxic; HT-1080-NT fibrosarcoma viability, CellTiter-Glo ATP luminescence, 48 h;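 further: NT is the 2HG producing partner of a matched IDH1 knockdown line; potency means the concentration at half of the fitted maximal effect; 0% = DMSO-treated cells and -100% = media-only wells without cells; nearly all actives have a fitted effect of over 55% in size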
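Luminescent CellTiter-Glo readout after 48 hours of compound exposure at 37 degrees C defined viability of HT-1080-NT cells. Activity was normalized to DMSO wells and cell-free media wells; concentration-response curves were fitted and assigned curve classes.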
DT40 TDP1 no CPT: qHTS for Inhibitors of human tyrosyl-DNA phosphodiesterase 1 (TDP1): qHTS in cells in absence of CPT; DT40 Tdp1-/- hTDP1 cells, no CPT, ATP luminescence, 48 h; actives 15% (n = 420,000); Potency, µM (top dose mostly 46.2 µM), for the others: top-dose activity change, negative = growth inhibition, most hits filed as inhibitors; further: potency means the concentration at half of the fitted maximal effect; nearly all actives have a fitted effect of over 55% in size
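Seeded 400 DT40-hTDP1 cells/well (vehicle DMSO, no 20 nM CPT); pinned compounds; ≥48 hr at 37 °C; CellTiter-Glo luminescence as viability measure.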
ELG1 repair inh: blocks ELG1-dependent DNA repair in HEK293T cells | HEK293T ELG1-luciferase reporter, luminescence, 16 h; DNA damage induced by 5-fluorouridine | Potency, µM (series often up to 46.1 µM), inactives show top-dose activity change, negative = inhibition, usual class: inhibitors | actives 2.3% (n = 330,000); further: potency means the concentration at half of the fitted maximal effect; nearly all actives have a fitted effect of over 55% in size
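5-Fluorouridine DNA damage + compound/DMSO, 2,000 cells/well, 16 h, 37 °C/5% CO2. ONE-Glo, 30 min RT, luminescence. Readout = decrease in reporter signal.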
TDP1 cell CPT: DT40-hTDP1 cell growth loss with CPT | chicken DT40 Tdp1-/-;hTDP1 cells + 20 nM CPT, ATP luminescence, 48 h | Potency, µM (series often up to 46.2 µM), for the others: at the top dose activity change, negative = growth inhibition, most hits filed as inhibitors | actives 12% (n = 420,000) | AID 686979; further: potency means the concentration at half of the fitted maximal effect; nearly all actives have a fitted effect of over 55% in size
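Chicken DT40 Tdp1-/- cells stably complemented with human TDP1 were seeded at 400 cells/well in medium containing 20 nM camptothecin, exposed to pin-transferred compounds, and grown at 37 °C for at least 48 hr. Viability was read as ATP luminescence.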
IL1B secr inh: inhibitors of inflammasome signaling (IL-1 beta secretion) | THP-1 LPS/ATP IL-1B secretion, AlphaLISA, 16 h; hits give low values | activity change, % at 57.5 µM | actives 4.7% (n = 360,000); in the data active means activity change below about -50%; inconclusive means mostly about -30% to -49%
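THP-1 cells pretreated 1 hr with compounds (up to 57.5 uM final), then stimulated with LPS (250 ng/mL final) plus ATP (1.25 mM final); secreted IL-1B measured by AlphaLISA after 16 hr, decreased signal indicating inhibition.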
HT1080 IDH1KD tx: toxicity to HT-1080 IDH1 knockdown cells (counter line). Potency, µM (doses to about 46.1 µM), for inactives: at the highest dose activity, negative = toxicity, usual class: cytotoxic. actives 2% (n = 360,000). HT-1080 IDH1 knockdown viability, ATP luminescence, 48 h;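 further: potency means the concentration at half of the fitted maximal effect; 0% = DMSO wells and -100% = cell-free medium wells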
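% activity derives from luminescence (CellTiter-Glo), normalised to DMSO and no-cell wells. HT-1080-IDH1KD cells, 750/well, had 48 h compound exposure at 37 °C.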
Starred values were filed as active, the others as inactive; i = inactive; ? = inconclusive; . = no result given; [ ] = another dose, or the depositor's remark. Hits are enriched below; roughly 19% of the tested compounds scored in any of these assays. Unless noted, the call rests on the fitted dose curve; in most records, active means well fitted curve in the direction sought with a large enough effect; inconclusive means small, poorly fitted or top-dose-only effect, or another doubt; inactive means no such curve, though single readings can be large; an effect the other way counts as inactive or inconclusive. Unless noted, on the % scale 0 is the no-effect control and ±100 the full control effect.

SMILES	HT1080-NT tox	DT40 TDP1 no CPT	ELG1 repair inh	TDP1 cell CPT	IL1B secr inh	HT1080 IDH1KD tx
COCCCNc1nc2c(c(=O)[nH]c(=O)n2C)n1CC(O)COc1ccc(Cl)cc1 (configuration not stated)	.	5%	.	-9%	.	.
Cc1c(C(=O)NCc2cccc(Cl)c2)sc2ncnc(N(C)C3CCCCC3)c12	.	?	.	21µM*	.	.
O=C(c1ccco1)N1CCN(C(c2cccs2)c2nnnn2C2CCCC2)CC1 (configuration not stated)	0%	?	3%	-10%	-12	2%
COCCCNC(=O)C(C)N1c2cccc3cccc(c23)S1(=O)=O (configuration not stated)	-11%	21µM*	0%	21µM*	12	-10%
C[C@@H]1CN([C@@H](C)CO)S(=O)(=O)c2ccc(Br)cc2O[C@@H]1CN(C)C(=O)c1ccc(F)cc1	7%	?	.	21µM*	-13	-1%
Clc1cccc(Cl)c1CNc1ccc(N2CCCC2)cc1	?	16µM*	?	6.5µM*	?	-27%
CCOC(=O)c1noc2ncn(Cc3ccc([N+](=O)[O-])cc3)c(=O)c12	.	-8%	.	-16%	.	.
CCCN(CCC)c1nc(N)nc(-c2cc(Cl)ccc2OC)n1	-29%	?	0%	?	?	-24%
Cc1ccc(C)c(Nc2nn3c(=O)c4ccc(C(=O)NCc5cccs5)cc4nc3s2)c1	.	15µM*	.	?	.	.
CC1CC(C)(C)OC(c2ccc(C(C)C)cc2)O1 (configuration not stated)	0%	-1%	.	5%	13	4%
CCN(c1ccccc1)S(=O)(=O)c1nnc(NC(=O)COc2ccc(OC)cc2)s1	.	-8%	.	-2%	.	.
CCN(C(=O)CSc1nc(-c2ccccc2)no1)c1ccccc1	.	?	.	-17%	.	.
CCN(CC)CCCNC(=S)N1CCN(c2nc(-c3ccccc3)cs2)CC1	16µM*	18µM*	-19%	?	-50*	23µM*
Fc1ccccc1CNc1ccc(Cl)cc1	3%	-15%	?	-22%	-7	-20%
COc1ccc(O)c(/C=N\NC(=O)CCn2nnc3ccccc32)c1	?	23µM*	?	?	78	?
CCOc1ccc(C2=NNC(c3cccnc3)=Nc3ccc(OC)cc32)cc1	-3%	-21%	-11%	-24%	0	-1%
CC(C)(C)n1nnnc1C(c1cccs1)N(Cc1cccnc1)Cc1ccco1 (configuration not stated)	0%	?	16%	?	-3	-21%
O=C(Nc1cccnc1)c1cc(-c2ccc3c(c2)OCO3)on1	-2%	-1%	?	-3%	3	6%
CCCCN(CCCC)CCNC(=O)c1cn(CC)c2ccc(S(=O)(=O)N3CCc4ccccc4C3)cc2c1=O	0%	23µM*	-2%	21µM*	0	5%
Cc1cc(C)c2nc(NNC(=O)c3ccc(S(=O)(=O)N4CCc5ccccc5C4)cc3)sc2c1	?	4.6µM*	20%	5.2µM*	105	6.5µM*
Cc1ccc(N2CCN(C(=O)c3cn(C)c4ccc(S(=O)(=O)N(C)C5CCCCC5)cc4c3=O)CC2C)cc1 (configuration not stated)	.	-9%	.	-2%	.	.
CC(=O)c1ccc(Nc2cc(C)nc3ccc(C)cc23)cc1	21µM*	?	?	?	-104*	?
